# Test results from the supplement of paper PMC8728848.
# About 410 targets per protein were measured; listed, in parts, are those with the strongest signals and a random draw of the rest.
# How the values were obtained:
# Assay in all cases: glycan array binding signal (z-score within array); higher = stronger binding
# Conditions in all cases: glycan notation: IUPAC condensed, linker removed
# [1] = target: GlcNAc(a1-4)Gal(b1-4)GlcNAc
# Procedure, shortened: (§1)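 Arrays were curated from the Consortium for Functional Glycomics database, 3228 in total, and kept only where the protein sequence was available. Binding is expressed as a within-array Z-score. This score was averaged across arrays of the same protein sequence at different concentrations or buffers and across linkers, and negative values can be read as non-binding.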
# [2] = target: GlcNAc(a1-4)Gal(b1-4)GlcNAc(b1-3)Gal(b1-4)GlcNAc(b1-3)Gal(b1-4)GlcNAc
# Procedure, shortened: as §1
# [3] = target: GlcNAc(b1-2)[GlcNAc(b1-4)]Man(a1-3)[GlcNAc(b1-2)Man(a1-6)]Man(b1-4)GlcNAc(b1-4)GlcNAc
# Procedure, shortened: as §1
# [4] = target: GlcNAc(b1-2)[GlcNAc(b1-6)]Man(a1-6)[GlcNAc(b1-2)Man(a1-3)]Man(b1-4)GlcNAc(b1-4)GlcNAc
# Procedure, shortened: as §1
# [5] = target: GlcNAc(b1-2)[GlcNAc(b1-6)]Man(a1-6)[GlcNAc(b1-2)Man(a1-3)]Man(b1-4)GlcNAc(b1-4)[Fuc(a1-6)]GlcNAc
# Procedure, shortened: as §1
# [6] = target: GlcNAc(b1-3)Gal(b1-4)GlcNAc(b1-3)Gal(b1-4)GlcNAc
# Procedure, shortened: as §1
# [7] = target: GlcNAc(b1-3)Gal(b1-4)GlcNAc(b1-3)Gal(b1-4)GlcNAc(b1-2)Man(a1-3)[GlcNAc(b1-3)Gal(b1-4)GlcNAc(b1-3)Gal(b1-4)GlcNAc(b1-2)Man(a1-6)]Man(b1-4)GlcNAc(b1-4)GlcNAc
# Procedure, shortened: as §1
# [8] = target: GlcNAc(b1-3)Gal(b1-4)GlcNAc(b1-3)Gal(b1-4)GlcNAc(b1-3)GalNAc
# Procedure, shortened: as §1
# [9] = target: GlcNAc(b1-3)Gal(b1-4)GlcNAc(b1-3)[GlcNAc(b1-3)Gal(b1-4)GlcNAc(b1-3)]GalNAc
# Procedure, shortened: as §1
# GlcNAc(b1-3)Man = target: GlcNAc(b1-3)Man
# Procedure, shortened: as §1
# [10] = target: GlcNAc(b1-6)Gal(b1-4)GlcNAc
# Procedure, shortened: as §1
# GlcNAc(b1-6)GalNAc = target: GlcNAc(b1-6)GalNAc
# Procedure, shortened: as §1
# Kdn(a2-3)Gal(b1-4)Glc = target: Kdn(a2-3)Gal(b1-4)Glc
# Procedure, shortened: as §1
# [11] = target: Man(a1-2)Man(a1-6)[Man(a1-3)]Man(a1-6)[Man(a1-2)Man(a1-2)Man(a1-3)]Man
# Procedure, shortened: as §1
# Man(a1-3)[Man(a1-6)]Man = target: Man(a1-3)[Man(a1-6)]Man
# Procedure, shortened: as §1
# [12] = target: Neu5Ac(a2-3)Gal(b1-3)GalNAc
# Procedure, shortened: as §1
# [13] = target: Neu5Ac(a2-3)Gal(b1-3)GlcNAc(b1-3)Gal(b1-3)GlcNAc
# Procedure, shortened: as §1
# [14] = target: Neu5Ac(a2-3)Gal(b1-3)GlcNAc(b1-6)GalNAc
# Procedure, shortened: as §1
# [15] = target: Neu5Ac(a2-3)Gal(b1-4)GlcNAc(b1-3)Gal
# Procedure, shortened: as §1
# [16] = target: Neu5Ac(a2-3)Gal(b1-4)GlcNAc(b1-3)Gal(b1-3)GlcNAc
# Procedure, shortened: as §1
# [17] = target: Neu5Ac(a2-3)Gal(b1-4)GlcNAc(b1-3)Gal(b1-4)GlcNAc(b1-3)[Neu5Ac(a2-3)Gal(b1-4)GlcNAc(b1-3)Gal(b1-4)GlcNAc(b1-6)]GalNAc
# Procedure, shortened: as §1
# [18] = target: Neu5Ac(a2-6)Gal(b1-4)GlcNAc(b1-2)Man(a1-3)[Neu5Ac(a2-6)Gal(b1-4)GlcNAc(b1-2)Man(a1-6)]Man(b1-4)GlcNAc(b1-4)[Fuc(a1-6)]GlcNAc
# Procedure, shortened: as §1
# [19] = target: Neu5Ac(a2-6)Gal(b1-4)GlcNAc(b1-2)Man(a1-6)[Man(a1-3)]Man(b1-4)GlcNAc(b1-4)GlcNAc
# Procedure, shortened: as §1
# [20] = target: Neu5Ac(a2-6)Gal(b1-4)GlcNAc(b1-3)Gal(b1-4)GlcNAc(b1-3)GalNAc
# Procedure, shortened: as §1
# [21] = target: Neu5Ac(a2-6)Gal(b1-4)GlcNAc(b1-3)Gal(b1-4)[Fuc(a1-3)]GlcNAc(b1-3)Gal(b1-4)[Fuc(a1-3)]GlcNAc
# Procedure, shortened: as §1
# [22] = target: Neu5Ac(a2-6)Gal(b1-4)GlcNAc(b1-3)[Neu5Ac(a2-6)Gal(b1-4)GlcNAc(b1-6)]GalNAc
# Procedure, shortened: as §1
# [23] = target: Neu5Ac(a2-6)Gal(b1-4)GlcNAc6S
# Procedure, shortened: as §1
# Neu5Ac(a2-8)Neu5Ac = target: Neu5Ac(a2-8)Neu5Ac
# Procedure, shortened: as §1
# [24] = target: Neu5Ac(b2-6)Gal(b1-4)GlcNAc
# Procedure, shortened: as §1
# [25] = target: Neu5Ac9Ac(a2-6)Gal(b1-4)GlcNAc
# Procedure, shortened: as §1
# [26] = target: Neu5Gc(a2-6)Gal(b1-4)GlcNAc
# Procedure, shortened: as §1
binder,measurement,setting,value
PpFlo1 (Pichia pastoris) (protein) MGSSHHHHHHSSGLVPRGSHMQESGDGDISDSAYACDIDATRYDGFNATIYEFQPGDGRLTRDPVFMSTGYLNRTQLHSITGVTDPGFSIYTPGVPTTTLYGIPNVNWENLLLELKGYFRAEVSGDYGLSLRNIDDSAILFFGKETAFQCCNENSISNEASTDYSLFTIFRQEGDETTNLDSFTYTQYLEAGKYYPVRTFFVNIERHAVFNFTMTLPDGTELTDFHNYIYQFGALDEEQCQA,glycan array binding signal (z-score),[1],0.008
same,glycan array binding signal (z-score),[2],0.046
same,glycan array binding signal (z-score),[3],-0.171
same,glycan array binding signal (z-score),[4],-0.18
same,glycan array binding signal (z-score),[5],0.03
same,glycan array binding signal (z-score),[6],0.551
same,glycan array binding signal (z-score),[7],0.609
same,glycan array binding signal (z-score),[8],-0.514
same,glycan array binding signal (z-score),[9],-0.39
same,glycan array binding signal (z-score),GlcNAc(b1-3)Man,1.9
same,glycan array binding signal (z-score),[10],-0.375
same,glycan array binding signal (z-score),GlcNAc(b1-6)GalNAc,-0.373
same,glycan array binding signal (z-score),Kdn(a2-3)Gal(b1-4)Glc,-0.2
same,glycan array binding signal (z-score),[11],-0.565
same,glycan array binding signal (z-score),Man(a1-3)[Man(a1-6)]Man,-0.074
same,glycan array binding signal (z-score),[12],-0.261
same,glycan array binding signal (z-score),[13],-0.308
same,glycan array binding signal (z-score),[14],-0.067
same,glycan array binding signal (z-score),[15],-0.31
same,glycan array binding signal (z-score),[16],-0.004
same,glycan array binding signal (z-score),[17],0.078
same,glycan array binding signal (z-score),[18],0.148
same,glycan array binding signal (z-score),[19],-0.445
same,glycan array binding signal (z-score),[20],-0.424
same,glycan array binding signal (z-score),[21],0.701
same,glycan array binding signal (z-score),[22],0.261
same,glycan array binding signal (z-score),[23],2.26
same,glycan array binding signal (z-score),Neu5Ac(a2-8)Neu5Ac,0.146
same,glycan array binding signal (z-score),[24],0.76
same,glycan array binding signal (z-score),[25],-0.44
same,glycan array binding signal (z-score),[26],0
